MLL AF4-AF9 inh: inhibitors of AF4 peptide binding to AF9, primary screen, biochemical, AlphaScreen, biotin-AF4 peptide, FLAG-AF9, single point. inhibition, % at 10 µM. 350,000 tested, 0.47% active. AID 651704, 2012;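 active = every replicate reaching a set inhibition limit, whatever the replicate mean, cut at about 25% in these data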
Glyco luc inh: increase of ERlucT glycosylation luciferase signal, primary screen, N-linked glycosylation inhibitor project, D54 ERlucT cells, luminescence, set 2; D54 ERlucT glycosylation luciferase reporter, 24 h; percent of 100 nM tunicamycin response; reporter increase, % at 12.5 µM; 360,000 tested, 0.23% active; AID 588692, 2011;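 active = mean luciferase reporter signal, scaled so untreated is 0 and the glycosylation-blocking control 100, at or above a set limit in every replicate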;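 note: luciferase carries N-glycosylation sites so blocking glycosylation raises the light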
RAD52 inh: RAD52 DNA annealing inhibitors, primary screen, biochemical, FRET, single point, set 2 | 360,000 tested, 0.46% active | AID 651710, 2012 | DNA repair protein RAD52 homolog (Homo sapiens), P43351 | inhibition, % at 18.7 µM | recombinant RAD52 DNA annealing, FRET fluorescence;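 active = every replicate showing at least 50% inhibition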
CASP6 VEID inh: human caspase-6 inhibitors, primary screen, biochemical, VEID-R110 fluorescence, single point, set 2 | 350,000 tested, 0.53% active | purified caspase-6, Z-VEID-R110 cleavage fluorescence | inhibition, % at 12.5 µM | P55212;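 active = mean inhibition across replicates at least about 35%, with every replicate also reaching that limit, limit read from the data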
RAD54 branch: inhibitors of human RAD54 branch migration, primary screen, biochemical, fluorescence, single point; DNA repair and recombination protein RAD54-like (Homo sapiens), Q92698; RAD54 Holliday junction branch migration, FAM/BHQ fluorescence; inhibition, % at 10.4 µM; 360,000 tested, 0.14% active; AID 602329, 2012;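 active = mean normalized replicate activity at least 40 and at least half of replicates scoring 40 or more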;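 note: inhibitors cause a drop in the FAM fluorescence signal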
Target sequence (Q92698 whole entry, looked up): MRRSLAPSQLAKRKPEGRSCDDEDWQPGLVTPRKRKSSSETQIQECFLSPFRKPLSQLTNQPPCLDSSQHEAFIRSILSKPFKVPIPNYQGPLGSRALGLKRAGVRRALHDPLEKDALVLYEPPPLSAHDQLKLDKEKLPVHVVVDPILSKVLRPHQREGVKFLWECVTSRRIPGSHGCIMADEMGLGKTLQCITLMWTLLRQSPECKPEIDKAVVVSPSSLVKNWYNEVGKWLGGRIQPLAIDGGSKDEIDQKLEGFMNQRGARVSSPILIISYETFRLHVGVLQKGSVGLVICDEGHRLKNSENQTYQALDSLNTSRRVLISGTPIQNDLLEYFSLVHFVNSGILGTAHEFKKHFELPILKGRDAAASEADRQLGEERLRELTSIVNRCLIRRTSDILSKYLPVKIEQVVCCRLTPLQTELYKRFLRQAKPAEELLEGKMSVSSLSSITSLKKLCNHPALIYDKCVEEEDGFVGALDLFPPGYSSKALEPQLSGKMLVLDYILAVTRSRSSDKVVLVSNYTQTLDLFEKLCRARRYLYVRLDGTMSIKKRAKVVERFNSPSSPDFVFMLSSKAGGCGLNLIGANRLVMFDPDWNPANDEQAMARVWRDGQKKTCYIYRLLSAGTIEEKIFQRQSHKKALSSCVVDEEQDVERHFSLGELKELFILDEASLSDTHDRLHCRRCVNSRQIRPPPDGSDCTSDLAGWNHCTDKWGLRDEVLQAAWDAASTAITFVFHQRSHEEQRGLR
A number is an active result; i = inactive; ? = inconclusive; nt = no result given; ! = not confirmed by another sample. Sampled rows, rich in hits. Any-hit rate of the full collection: about 1.2%.

SMILES	MLL AF4-AF9 inh	Glyco luc inh	RAD52 inh	CASP6 VEID inh	RAD54 branch
CN1OC[C@@H]2CN(Cc3ccc(Cl)cc3)[C@H](c3ccc(-n4ccnc4)cc3)C[C@@H]21	i	i	i	i	i
C[C@@H]1CN([C@@H](C)CO)C(=O)c2cccc(NC(=O)Nc3ccc4c(c3)OCO4)c2O[C@H]1CN(C)C(=O)Nc1ccccc1	nt	nt	nt	nt	i
Cc1[nH][nH]c(=O)c1C(c1ccc(-c2ccc(F)cc2)o1)c1c(C)[nH][nH]c1=O	i	i	i	nt	nt
N#Cc1cccc(CN2CCC(=O)N([C@H](CO)Cc3ccccc3)CC2)c1	44	i	i	nt	i
COc1ccc(CN(C)C[C@@H]2Oc3ccc(NC(=O)NC(C)C)cc3C(=O)N([C@H](C)CO)C[C@H]2C)cc1	i	nt	i	i	?
Cc1cc(/C=N/NC(=O)C(O)(c2ccccc2)c2ccccc2)c(C)n1-c1cccc(C(=O)O)c1	?	i	i	43.5	i
COc1ccccc1CN1[C@@H](CO)[C@@H]2c3ccccc3N(C(=O)c3cccnc3)C[C@@H]21	44.3	nt	i	i	i
O=C(NN=C1C2CC3CC(C2)CC1C3)c1ccncc1	nt	i	nt	nt	i
CCOc1cccc(C(=O)Nc2cccc(-c3nnc(-c4ccc(C)cc4)o3)c2)c1	nt	99	nt	nt	i
CN(C)c1cccc2c1c(NS(=O)(=O)c1cn(C)cn1)nn2C	i	i	i	52	i
COc1ccc(CN2CC3(C2)CN(C(=O)CN(C)C)[C@@H](CO)c2[nH]c4cc(OC)ccc4c23)cc1	i	nt	67	i	nt
COc1ccc(CC(N)c2csc(NC(=O)Nc3ccccc3Oc3ccccc3)n2)cc1 (centres undefined)	i	i	77.0	i	i
C/C=C/c1ccc2c(c1)O[C@@H](CN(C)CC1CCCC1)[C@H](C)CN([C@H](C)CO)S2(=O)=O	i	nt	i	i	i
C[C@@H]1CN([C@H](C)CO)S(=O)(=O)c2ccc(/C=C/c3ccccc3)cc2O[C@@H]1CN(C)C(=O)c1cccnc1	i	nt	i	i	i
Cc1[nH]c(=O)[nH]c1C(=O)CCCCC(=O)O	73	i	i	i	i
COCCNC(=O)[C@@H]1[C@@H](CO)[C@@H]2Cn3c(ccc(-c4ccccc4)c3=O)[C@H]1N2C	i	nt	i	i	i
C[C@@H]1CN([C@@H](C)CO)C(=O)Cc2cc(NC(=O)Cc3cn(C)c4ccccc34)ccc2O[C@H]1CN(C)Cc1ccc(C(=O)Nc2ccccc2N)cc1	i	nt	i	i	i
Cc1nn(CCc2nc(-c3ccco3)cs2)c2[nH]c(=O)cc(C(F)(F)F)c12	i	i	i	49	i
C[C@H]1CN([C@@H](C)CO)S(=O)(=O)c2ccc(C#CCN(C)C)cc2O[C@H]1CN(C)Cc1ccc2c(c1)OCO2	i	nt	i	36.1	i
C[C@@H]1CN([C@H](C)CO)C(=O)c2cc(NC(=O)c3ccncc3)ccc2O[C@@H]1CN(C)CC1CCCCC1	i	nt	i	i	i
COc1ccc(S(=O)(=O)n2nc(-c3ccc(Cl)cc3)cc2N)cc1OC	i	i	i	i	i
O=C1O[C@H](CO)[C@@H](O)[C@H](O)[C@H]1O	i	i	i	i	i
COC(=O)[C@]12CCCCC=C1N(Cc1ccccc1)C(=O)[C@H](CC(=O)NCC13CC4CC(CC(C4)C1)C3)C2	i	nt	i	54.1	nt
COCCCNc1cc(C)nc2ccccc12	nt	i	i	i	i
COc1cc(Br)c(C(=O)c2nccc3cc(OC)c(OC)cc23)cc1OC	i	i	i	97	i
SMILES	MLL AF4-AF9 inh	Glyco luc inh	RAD52 inh	CASP6 VEID inh	RAD54 branch
O=C1C(NS(=O)(=O)c2cccs2)=C(N2CCN(Cc3ccccc3)CC2)C(=O)c2ccccc21	54	i	i	i	nt
COc1cc(/C=N/NC(=O)c2ccc(-c3ccccc3)cc2)cc(OC)c1OC	nt	32.7	nt	nt	nt
C#CCOCCOCCOCCNc1nc(N2CCN(C(=O)[C@H](CCC(=O)O)n3cc([C@@H](N)CC(N)=O)nn3)CC2)nc(N2CCN(C(=O)[C@H](CCC(=O)O)n3cc([C@@H](N)CC(N)=O)nn3)CC2)n1	i	i	i	i	i
NC(N)=N/N=C/c1ccccc1	nt	i	nt	nt	nt
C[C@@]12C(=O)Nc3cc(Cl)ccc3C(=O)N1[C@H]1c3ccccc3OC[C@@H]1[C@@H]2c1ccccc1	nt	31	nt	nt	i
COCCn1c(SCC(=O)N2CCCC2)nnc1-c1ccoc1C	nt	i	nt	nt	i
O=C(Nc1ccc(Cc2ccncc2)cc1)c1ccc([N+](=O)[O-])o1	i	34.3	i	i	i
N#Cc1ccc(-c2ccc(C3[C@@H]4CN(Cc5ccccc5F)C[C@H]3N4)cc2)cc1 (some centres undefined)	i	nt	84!	i	nt
CCC(=O)N1C[C@@H](C)[C@@H](OC)CN(C)C(=O)c2cc(NC(=O)Nc3cccc(F)c3)ccc2OC[C@@H]1C	i	nt	i	i	i
C[C@@H]1CN([C@@H](C)CO)S(=O)(=O)c2ccc(C#Cc3ccc(F)cc3)cc2O[C@H]1CN(C)C(=O)CN(C)C	i	nt	54.9	i	i
CC(/C=C1\SC(=S)N(CCC(=O)Nc2cccc(C(=O)O)c2)C1=O)=C\c1ccccc1	i	i	i	70	i
COc1ccc(CN2C[C@@H](C)[C@H](OC)CN(C)C(=O)c3cc(NC(=O)c4nc5ccccc5s4)ccc3OC[C@H]2C)cc1	i	nt	i	i	i
CCOc1ccc2nc(NCCNC(=O)Nc3cccc(C)c3)c(C#N)cc2c1	nt	42	nt	nt	i
C=CCOc1ccccc1C(=O)/C=C1/C(=O)Nc2ccccc21	i	32	i	i	i
COc1ccccc1NC(=O)N1CCCCN2[C@@H](CO)[C@@H](c3ccc(-c4ccccc4)cc3)[C@@H]2C1	i	nt	50	i	i
COCC(=O)N(C)C[C@@H]1Oc2cc(C#CCN(C)C)ccc2S(=O)(=O)N([C@H](C)CO)C[C@H]1C	i	nt	i	i	i
Cc1noc(C)c1S(=O)(=O)Nc1ccc2c(c1)C(=O)N([C@@H](C)CO)C[C@@H](C)[C@@H](CN(C)C(=O)CCCN(C)C)OCCCC[C@@H](C)O2	nt	nt	nt	nt	i
COc1ccc(-c2cc3ccccc3oc2=O)cc1NC(=S)NC(=O)c1ccc2c(c1)OCCO2	nt	70	nt	nt	i
Cc1cc(NCCCCCCCNc2cc(C)nc3cc([N+](=O)[O-])ccc23)c2ccc([N+](=O)[O-])cc2n1	i	i	77.2	i	nt
C[C@H]1CN([C@@H](C)CO)C(=O)Cc2cc(NC(=O)Cc3ccccc3)ccc2O[C@H]1CN(C)Cc1ccc(C(=O)Nc2ccccc2N)cc1	i	nt	i	i	nt
Cc1cc(C(C)(C)C)ccc1NC(=O)CC(C)(C)CC(=O)O	26	i	i	i	i
COc1ccc(-c2ccc3c(c2)[C@@H]2[C@@H](CCN2C(=O)C2CC2)[C@@H](CO)N3C)cc1	i	nt	68	i	i
O=C(c1ccccc1NS(=O)(=O)c1ccc([N+](=O)[O-])cc1[N+](=O)[O-])N1O[C@@H]2C=C[C@H]1C2	i	i	i	37	i
Cc1c(O)cc2c(c1O)C(=O)CC(c1ccccc1)O2 (centres undefined)	i	43.1	i	i	i
CCOCCCNC(=O)Cn1nc(-c2ccccc2)ccc1=O	51	i	i	i	i
O=C(NNC(=O)c1ccccc1F)c1ccc2nc[nH]c2c1	i	i	i	i	i

Compound activity deposited in PubChem by Broad Institute.
